Laboratory results published in PubChem BioAssay (NCI).
Where “and” joins values, the source holds several entries; their conditions need not be identical. Identical values can stand only once. This is part of a sample that, as a whole, favours compounds with a hit. Of some 79,000 tested, about 15% had one in any assay. Some structures have more than one record in an assay (separate samples or runs), and their calls can disagree. Calls of active or inactive are those of the source. No stated cut-off is given here; in the data, active means growth inhibition above about 70%; inactive means the rest.

Key:
[1] = NCI Yeast Anticancer Drug Screen. Data for the rad50 strain (AID 155);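 further: 0% = growth of vehicle-only cultures of the same strain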; details: S. cerevisiae rad50 strain growth inhibition; at 50.0 µM; stronger effect = higher value
Procedure, shortened: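 Genetically altered yeast (DNA repair pathway); compound treatment; growth inhibition vs vehicle ctrl.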

[2] = NCI Yeast Anticancer Drug Screen. Data for the mec2-1 strain (AID 157); details: S. cerevisiae mec2-1 strain, at 50.0 µM, stronger effect = higher value
Procedure, shortened: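 Cells of the genetically defined mec2-1 yeast strain are incubated with test compound. Inhibition of growth is calculated against vehicle-treated controls.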

[3] = NCI Yeast Anticancer Drug Screen. Data for the sgs1 mgt1 strain (AID 161);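 further: 0% = growth of cultures given vehicle only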; details: S. cerevisiae sgs1 mgt1 strain, at 50.0 µM, stronger effect = higher value
Procedure, shortened: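 Mutant yeast exposed to compound; growth scored against vehicle-only wells.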

[4] = NCI Yeast Anticancer Drug Screen. Data for the cln2 rad14 strain (AID 165);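 further: 0% = growth equal to vehicle treated cultures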; details: S. cerevisiae cln2 rad14 strain, at 50.0 µM, stronger effect = higher value
Procedure, shortened: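 The screen exposed genetically defined yeast (cln2 rad14) to test compounds and scored growth inhibition relative to vehicle-treated controls.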

[5] = NCI Yeast Anticancer Drug Screen. Data for the bub3 strain (AID 167); details: S. cerevisiae bub3 mutant strain, at 50.0 µM, stronger effect = higher value
Procedure, shortened: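 Yeast carrying a defined mutation is treated with each compound, and growth is compared with that of vehicle-exposed cells to give inhibition.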

[6] = NCI Yeast Anticancer Drug Screen. Data for the mlh1 rad18 strain (AID 175); details: S. cerevisiae mlh1 rad18 strain growth inhibition; at 50.0 µM; stronger effect = higher value
Procedure, shortened: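 Compound-treated yeast growth, normalised to vehicle controls. Strain bears defined DNA repair mutations.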

Row | SMILES | growth inhibition [1] | growth inhibition [2] | growth inhibition [3] | growth inhibition [4] | growth inhibition [5] | growth inhibition [6]
1 | O=CNc1ccc(C(F)(F)F)cc1 | -16.9% (inactive) and 16.4% (inactive) | -6.85% (inactive) and -3.6% (inactive) | -3.3% (inactive) and 6.35% (inactive) | -10.9% (inactive) and 14.7% (inactive) | -8.8% (inactive) and 25.4% (inactive) | 5.3% (inactive) and 10.9% (inactive)
2 | COc1ccc(/C=C2/N=C(N/N=C\C(O)C(O)C(O)CO)NC2=O)cc1 (configuration not stated) | 1% (inactive) and 34.4% (inactive) | 12.4% (inactive) and 17.6% (inactive) | 3.55% (inactive) and 13.3% (inactive) | 26.4% (inactive) and 1.4% (inactive) | -6.95% (inactive) and 21.9% (inactive) | -46% (inactive) and 18.8% (inactive)
3 | CN(C)C(c1ccccc1)C1COC2Cc3ccccc3C1O2 (configuration not stated) | -8.1% (inactive) and -3.3% (inactive) | -4.55% (inactive) and -11.4% (inactive) | 10.3% (inactive) and -2.85% (inactive) | 2.05% (inactive) and 6.35% (inactive) | -27.2% (inactive) and -19.2% (inactive) | -6.6% (inactive) and -23.6% (inactive)
4 | O=C(O)CSc1nc2ccccc2s1 | -8.8% (inactive) and -6.9% (inactive) | 1.7% (inactive) and -9.8% (inactive) | -0.85% (inactive) and -11.6% (inactive) | -28.8% (inactive) and -12% (inactive) | 9.45% (inactive) and -33.6% (inactive) | -12.7% (inactive) and -48% (inactive)
5 | N#CC(C#N)=CN1CCOCC1 | -0.6% (inactive) and 8.35% (inactive) | -24.1% (inactive) and 8.95% (inactive) | 1.75% (inactive) and -7.75% (inactive) | -22.5% (inactive) and 10.4% (inactive) | -0.6% (inactive) and -0.55% (inactive) | 4.1% (inactive) and -12.9% (inactive)
6 | OCC(O)C(O)C(O)c1cnn(-c2ccccc2)n1 (configuration not stated) | 8.95% (inactive) and 4.85% (inactive) | -5.4% (inactive) and 1.9% (inactive) | -4.6% (inactive) and -4.7% (inactive) | 1.75% (inactive) and -3.7% (inactive) | -2.85% (inactive) and -8.2% (inactive) | 14.6% (inactive) and -0.05% (inactive)
7 | O=C(O)C(Cc1ccccc1)Cc1ccccc1 | -11.6% (inactive) and 20.8% (inactive) | 4.6% (inactive) and 3.1% (inactive) | -14.4% (inactive) and 9.8% (inactive) | -40.1% (inactive) and 29.2% (inactive) | -22.9% (inactive) and 43.5% (inactive) | 3.75% (inactive) and 35.2% (inactive)
8 | COc1cc(NCCCNc2c3ccc(Cl)cc3nc3ccc(OC)cc23)c2ncccc2c1 | -3.5% (inactive) and 79.2% (active) | -13.9% (inactive) and 24% (inactive) | 8.15% (inactive) and 70% (active) | -0.35% (inactive) and 54.1% (inactive) | -18.2% (inactive) and 50.2% (inactive) | -4.6% (inactive) and 85.9% (active)
9 | OCC1OC(n2cnc3cncnc32)C(O)C1O (configuration not stated) | 12.4% (inactive) and 3.3% (inactive) | -40% (inactive) and 24.9% (inactive) | 13.4% (inactive) and 23.4% (inactive) | 12.3% (inactive) and -35.8% (inactive) | -3.65% (inactive) and 22.6% (inactive) | 2.15% (inactive) and 29.9% (inactive)
10 | O=c1[nH][nH]c(=O)c2ccccc12 | 7.4% (inactive) and 8.6% (inactive) | -24.6% (inactive) and -7.45% (inactive) | -23.8% (inactive) and -6.7% (inactive) | -1.3% (inactive) and -12.8% (inactive) | -10.3% (inactive) and -0.95% (inactive) | 2.75% (inactive) and 25.1% (inactive)
11 | O=c1[nH]c(=O)n(C2OC(CO)C(O)C2O)c2ncncc12 (configuration not stated) | 3.15% (inactive) and 12.4% (inactive) | 5.7% (inactive) and 4.75% (inactive) | 31.2% (inactive) and -0.75% (inactive) | 4.9% (inactive) and 8.8% (inactive) | 16.4% (inactive) and -30.4% (inactive) | -39.8% (inactive) and -25.5% (inactive)
12 | CC(=O)OCC1OC(Sc2nc(-c3ccc(C)cc3)c(C#N)c(=O)n2C2OC(COC(C)=O)C(OC(C)=O)C(OC(C)=O)C2OC(C)=O)C(OC(C)=O)C(OC(C)=O)C1OC(C)=O (configuration not stated) | 5% (inactive) and -9.15% (inactive) | 7.65% (inactive) and -9.45% (inactive) | -3.1% (inactive) and 20.9% (inactive) | -32% (inactive) and 10.2% (inactive) | 7.2% (inactive) and 20.1% (inactive) | -7.8% (inactive) and -34.5% (inactive)
13 | NCCCNCCCCNCCCN | 14.1% (inactive) and -12.6% (inactive) | 30.6% (inactive) and -27.4% (inactive) | 14.2% (inactive) and -14.9% (inactive) | 8.5% (inactive) and -10.2% (inactive) | 28% (inactive) and -15.6% (inactive) | 19.6% (inactive) and 3% (inactive)
14 | COC(=O)c1ccc(O)cc1 | 27.3% (inactive) and 4.9% (inactive) | 14.6% (inactive) and 25.4% (inactive) | 13.8% (inactive) and 12.4% (inactive) | 3.9% (inactive) and 14.8% (inactive) | -11.6% (inactive) and -4.5% (inactive) | 8.9% (inactive) and -0.35% (inactive)
15 | O=C(Oc1ccc(Cl)cc1Cl)Oc1ccc(Cl)cc1Cl | -16.8% (inactive) and -3.1% (inactive) | 11.6% (inactive) and 10% (inactive) | -0.9% (inactive) and -13.1% (inactive) | -13.1% (inactive) and -15.7% (inactive) | 14.2% (inactive) and 14.9% (inactive) | -14.5% (inactive) and 20.6% (inactive)
16 | O=C1C(Br)CCCCCCCCCC1Br (configuration not stated) | -26.2% (inactive) and 45% (inactive) | -6.4% (inactive) and 11.2% (inactive) | 4.05% (inactive) and 50% (inactive) | -3.1% (inactive) and 22.9% (inactive) | -12.3% (inactive) and 24.4% (inactive) | 0.9% (inactive) and 36.4% (inactive)
17 | CC(=O)c1c(O)c(C)c(O)c2c1OC1=CC(=O)C(C(C)=O)C(=O)C12C (configuration not stated) | 30.6% (inactive) and 28.6% (inactive) and -0.1% (inactive) | 21% (inactive) and 17.2% (inactive) and -20.2% (inactive) | 28.4% (inactive) and 23.8% (inactive) and -25.1% (inactive) | 37% (inactive) and 23.2% (inactive) and -19.4% (inactive) | 30.4% (inactive) and 24.9% (inactive) and 12.6% (inactive) | 23.9% (inactive) and 31.6% (inactive) and -25.6% (inactive)
18 | CC(C)=CCCC(C)C1CCC2(C)C3=C(CCC12C)C1(C)CCC(O)C(C)(C)C1CC3 (configuration not stated) | 32.6% (inactive) and 9.75% (inactive) | 16.4% (inactive) and 2.65% (inactive) | 27.6% (inactive) and 20.9% (inactive) | 25.9% (inactive) and -0.25% (inactive) | 7.8% (inactive) and 15.2% (inactive) | 23.9% (inactive) and 29.6% (inactive)
19 | Nc1ccc(C(=O)NCC(=O)O)cc1 | 13.4% (inactive) and 10.3% (inactive) | 3.65% (inactive) and -4.8% (inactive) | 3.25% (inactive) and 5.05% (inactive) | -41.3% (inactive) and 15.2% (inactive) | 6.75% (inactive) and -3.5% (inactive) | 0.4% (inactive) and 16.7% (inactive)
20 | CC(C)CCC(N)C(=O)O (configuration not stated) | -11.7% (inactive) and 0.15% (inactive) | -14.9% (inactive) and -0.55% (inactive) | -11.5% (inactive) and -6% (inactive) | -42.5% (inactive) and -15.7% (inactive) | -3.25% (inactive) and 3.75% (inactive) | -22.6% (inactive) and -2% (inactive)
21 | COc1ccc2c(=O)c(C)c(-c3ccccc3)oc2c1CN(C)C | 5.85% (inactive) and -33.4% (inactive) | -40.1% (inactive) and -38.5% (inactive) | 10.3% (inactive) and -26.6% (inactive) | 9.8% (inactive) and -0.05% (inactive) | -22.6% (inactive) and -24.3% (inactive) | 2% (inactive) and -28.3% (inactive)
22 | COC(=O)C1OC(O[C@H]2CC[C@]3(C)[C@H]4CC=C5[C@@H]6CC(C)(C)CC[C@]6(C(=O)OC6OCC(O)C(O)C6OC6OC(C)C(OC7OCC(O)C(OC8OCC(O)C(O)C8O)C7O)C(OC7OCC(O)C(O)C7O)C6O)CC[C@@]5(C)[C@]4(C)CC[C@H]3C2(C)C)C(O)C(OC2OCC(O)C(O)C2O)C1O (some centres not stated) | 18.1% (inactive) and 22.6% (inactive) | 7.8% (inactive) and 16.5% (inactive) | 18.6% (inactive) and 23.1% (inactive) | 18.1% (inactive) and 18.7% (inactive) | 30.2% (inactive) and 22.7% (inactive) | 26.2% (inactive) and 38% (inactive)
